Only a selection was taken, and hits are over-represented in it overall.
Sm TGR inh: S. mansoni TGR enzyme inhibition; purified TGR, DTNB reduction, TNB absorbance 405 nm; Potency, µM (titrated, usually from 114 µM), for the others: at the top dose activity change, negative = inhibition, most hits filed as inhibitors; 360,000 tested, 3% active; AID 485364; further: potency means the concentration at half of the fitted maximal effect; on the % scale 0 is the no-effect control and ±100 the full control effect; nearly all actives have a fitted effect of over 60% in size
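TGR 20 nM + NADPH 100 uM (dispensed conc.), cpd preinc 15 min RT; start with NADPH (500 uM addition) then DTNB (15 mM addition). Kinetic TNB absorbance, 405 nm filter. Four-parameter Hill fit across titration.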
TbPYK inhibitor: T. brucei pyruvate kinase inhibition; 410,000 tested, 0.12% active; Q57TT1; TbPYK enzyme, Kinase-Glo Plus ATP luminescence, 45 min; Potency, µM (series often up to 76.8 µM), inactives show at the top dose activity, negative = inhibition, hits mostly inhibitors; further: potency means the concentration at half of the fitted maximal effect; on the % scale 0 is the no-effect control and ±100 the full control effect; nearly all actives have a fitted effect of over 50% in size
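Readout: single end-point luminescence (Kinase-Glo Plus, 10 min). Reaction conditions were TbPYK/substrate plus 130 uM ADP, 45 min at RT, pH 7.2 TEA buffer. No-enzyme wells served as controls, and data were normalized before concentration-response fitting.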
Shiga toxin inh: inhibitors of Shiga toxin in Vero cells | Vero cells, Shiga toxin protein synthesis inhibition reporter | inhibition, % at 38.7 µM | 290,000 tested, 9.2% active | AID 2315; in the data active means inhibition mostly above about 28%, no sharp cut-off; inactive means mostly below about 43%; further: 0% is about no effect
Giardia FBPA inh: inhibitors of Giardia lamblia fructose-1,6-bisphosphate aldolase. A8B2U2. purified Giardia FBPA. Potency, µM (doses to about 59.6 µM), inactives show at the highest dose activity, negative = inhibition, hits mostly inhibitors. 290,000 tested, 0.71% active. AID 2451; further: potency means the concentration at half of the fitted maximal effect; on the % scale 0 is the no-effect control and ±100 the full control effect; nearly all actives have a fitted effect of over 55% in size
Target sequence (A8B2U2 whole entry, looked up): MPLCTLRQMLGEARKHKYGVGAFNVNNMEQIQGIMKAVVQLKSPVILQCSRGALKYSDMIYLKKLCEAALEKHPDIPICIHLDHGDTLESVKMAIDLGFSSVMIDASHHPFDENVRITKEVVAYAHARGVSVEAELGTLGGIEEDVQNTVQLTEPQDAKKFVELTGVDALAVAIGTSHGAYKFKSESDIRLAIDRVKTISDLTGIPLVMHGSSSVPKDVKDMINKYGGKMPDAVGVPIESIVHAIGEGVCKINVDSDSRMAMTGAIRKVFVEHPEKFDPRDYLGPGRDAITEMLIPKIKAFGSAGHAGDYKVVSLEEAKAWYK
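40 nM FBPA preincubated 10 min at RT with compound (up to 57.5 uM final), then substrate plus GAPDH/TPI/NAD/arsenate coupling and diaphorase/resazurin added. Fluorescence read after 20 min at RT, 525/598 nm.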
LmPK inhibitor: LmPK (Leishmania mexicana) enzyme inhibition | Potency, µM (titrated, usually from 57.5 µM), without a hit: top-dose activity change, negative = inhibition, most hits filed as inhibitors | purified LmPK, Kinase-Glo ATP luminescence, 1 h | Q27686 | AID 1721 | 290,000 tested, 0.37% active; further: potency means the concentration at half of the fitted maximal effect; on the % scale 0 is the no-effect control and ±100 the full control effect
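Screened at intermediate enzyme activity to detect both inhibitors and activators: LmPK at 0.1 nM, with a 0.5 nM enzyme column as activation reference. PEP 0.5 mM, ADP 0.1 mM; ATP detected by luminescence after 1 h.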
Cycloheximide cs: affects cycloheximide protein synthesis inhibition readout, counter-screen; max response, %; cell reporter, cycloheximide protein synthesis inhibition counterscreen; 300,000 tested, 12% active; in the data active means max response mostly above about 13%, no sharp cut-off; inactive means mostly below about 14%; further: read at 38.3 µM for the half of the compounds with a filed dose; 0% is about no effect
The depositor's hits bear a star; ? = inconclusive; · = no result shown; ! = not confirmed by another sample; [ ] = another dose, or the depositor's remark. Unless noted, the call rests on the fitted dose curve; in most records, active means well fitted curve in the direction sought with a large enough effect; inconclusive means small, poorly fitted or top-dose-only effect, or another doubt; inactive means no such curve, though single readings can be large; an effect the other way counts as inactive or inconclusive.

SMILES	Sm TGR inh	TbPYK inhibitor	Shiga toxin inh	Giardia FBPA inh	LmPK inhibitor	Cycloheximide cs
COc1cc(C(=O)NC2=NCCS2)cc(OC)c1OC	-4%	2%	14	-2%	2%	-3
C#CCCCO/N=C1/[C@H]2O[C@@H]2[C@@H](O)[C@H]2[C@H]1CCn1c(=O)n([C@@H](CC)c3ccccc3)c(=O)n12	·	·	·	1%[12.9 µM]	·	·
Cn1cc(CCC(=O)N2CCCC(CCC(=O)NCc3ccc(F)c(F)c3)C2)cn1 (stereo not given)	-14%	2%	43*	3%	-3%	17*
CCN(CC)c1ccc(NC(=O)c2cc3ccccc3o2)c(C)c1	-7%	-6%	59*	1%	-1%	26*
O=c1c2c3c(sc2ncn1-n1cccc1)CCCCC3	-7%	1%	56*	17%	1%	36*
COc1c(O)c(O)c2cc(OC)c3c(OC)cc(=O)c4c5c(=O)c(OC)c(C(C)=O)c6c5c(c1CC=6C)c2c34	·	·	-5	-19%	·	1
CCCCn1nc(C(=O)Nc2ccc(-n3cnnn3)cc2)c2ccccc2c1=O	-7%	2%	·	·	·	·
COc1ccc(/C=C/c2cc(OC)c(OC)cc2CC[N+](C)(C)C)cc1	·	·	·	1%	·	·
CN(C)S(=O)(=O)c1ccc(C(=O)OCc2nnc(-c3ccccc3)o2)cc1	0%	3%	26	1%	-1%	10
CN(C)c1c(-c2ccccc2)cc(-c2ccccc2)[nH]c1=O	16µM*	·	34	-9%	2%	12
O=C(COC(=O)c1ccccc1O)NCCC1=CCCCC1	1%	-1%	90*	2%	6%	47*
Cc1cc2c(cc1C)CN(c1ccccc1)C2	?	-13%	66*	-5%	16µM*	48*
O=C(NCCc1ccccc1)c1ccc2c(c1)N(Cc1ccc(Cl)cc1)C(=O)CS2	6%	10%	·	·	·	·
CCOC(=O)C1CCN(C/C=C/c2ccccc2)CC1	-2%	-1%	-6	?	-3%	-1
Cc1occc1C(=O)Nc1cccnc1	?	1%	8	0%	-9%	0
CCCc1ccc(-c2cc(C(=O)N/N=C/c3ccc([N+](=O)[O-])o3)c3ccccc3n2)cc1	-11%	1%	59	-15%	3%	23*
FC(F)Oc1ccc(NC(=S)NC2CCCCCCC2)cc1	-13%	-8%	65*	7%	-6%	34*
COc1cc(OC)c(NS(=O)(=O)c2cc3c(cc2C)N(C(C)=O)CCO3)cc1Cl	-2%	-3%	·	·	·	·
CCCN(Cc1cccs1)C(=O)Nc1ccccc1C	29%	2%	·	·	·	·
Cc1ccc(Nc2c(F)cccc2Cl)c(CC(=O)O)c1	·	6%	·	·	·	·
COc1ccc(S(=O)(=O)CCC(=O)Nc2c(C)cccc2C)cc1	40µM*	-9%	1	9%	-1%	2
COc1ccc(C(C[N+](=O)[O-])c2c(C)cc3ccccn23)cc1 (stereo not given)	28µM*	-5%	-2	?	0%	13
Nc1nnc(CSCc2ccc(Cl)cc2)s1	-3%	7%	-11	-5%	0%	-3
O=C1Nc2ccccc2S/C1=C/NCc1ccccc1Cl	7%	-16%	39	4%	0%	13
CC1OC(Oc2c(-c3cc(O)c(O)c(O)c3)oc3cc(O)cc(O)c3c2=O)C(O)C(O)C1O (stereo not given)	0%	-24%	-7	10µM*	9%	1
SMILES	Sm TGR inh	TbPYK inhibitor	Shiga toxin inh	Giardia FBPA inh	LmPK inhibitor	Cycloheximide cs
O=C1C[C@@H](O)[C@@H](O)[C@@H]2[C@H]3C(=O)N(c4ccc(F)cc4F)C(=O)[C@@H]3CC[C@H]12	·	·	·	-1%[12.9 µM]	·	·
CCOc1cc(CNC(=O)c2ccc3c(c2)nc2n3CCCCC2)ccc1OC	-5%	2%	·	·	·	·
Cc1ccc(CNC(=O)c2ccc(CS(=O)(=O)Cc3ccc(C)cc3)o2)cc1	6%	-4%	·	·	·	·
COc1ccc(OCC(=O)O/N=C(\N)Cc2cccs2)cc1	-10%	0%	64*	-1%	0%	22*
Cc1cc(C(=O)COC(=O)c2ccccc2O)c(C)n1Cc1cccs1	3%	2%	-8	-5%	?	3
O=C(Nc1sc2c(c1C(=O)NCCCO)CCCC2)c1ccccc1	-33%	-5%	14	10%	1%	6
CN1CCN(c2ccc(-c3ccnn3C(=O)Nc3cccc(C(F)(F)F)c3)cc2)CC1	·	9%	28	-1%	1%	43*
Cc1cc(C)c(NC(=O)Nc2ccc3c(c2)OCO3)c(C)c1	4%	-2%	82*	-2%	4%	37*
